# Among all 360,000 compounds or so, about 25,000 (6.9%) were called active. About 9% were inconclusive and are not listed. Shown is part of a subset that was picked to be rich in actives. Values without a mark were called inactive. Calls come from the whole dose curve; as a rule, active = well fitted inhibition curve with a large enough effect; inconclusive = small, poorly fitted or top-dose-only effect; inactive = flat fitted curve, though single readings scatter.
# Target: Luciferin 4-monooxygenase (Photinus pyralis) (UniProt P08659)
# Sequence (P08659 whole entry, looked up): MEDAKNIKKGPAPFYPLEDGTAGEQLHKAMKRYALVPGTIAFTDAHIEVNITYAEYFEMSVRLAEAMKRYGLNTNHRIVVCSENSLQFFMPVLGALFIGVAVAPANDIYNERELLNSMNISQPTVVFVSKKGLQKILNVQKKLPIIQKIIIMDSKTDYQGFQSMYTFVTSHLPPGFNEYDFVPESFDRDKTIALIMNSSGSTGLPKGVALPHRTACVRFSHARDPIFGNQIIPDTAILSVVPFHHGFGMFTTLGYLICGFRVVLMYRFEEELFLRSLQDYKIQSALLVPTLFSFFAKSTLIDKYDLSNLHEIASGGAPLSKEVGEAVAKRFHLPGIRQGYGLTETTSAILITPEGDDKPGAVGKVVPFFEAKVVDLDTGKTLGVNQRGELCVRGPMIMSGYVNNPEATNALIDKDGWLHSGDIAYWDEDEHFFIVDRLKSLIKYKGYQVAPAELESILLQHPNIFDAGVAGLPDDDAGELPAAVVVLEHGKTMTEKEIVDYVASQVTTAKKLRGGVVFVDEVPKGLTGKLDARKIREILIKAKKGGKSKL
# Assay: qHTS profiling assay for firefly luciferase inhibitor/activator using purifed enzyme and Km concentrations of substrates (counterscreen for miR-21 project); note: nearly all actives have a fitted effect of over 55% in size;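 for activity change, negative = inhibition: plate controls were vehicle for no effect and reference inhibitor for full effect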
# Conditions: purified FLuc, luminescence inhibition; series mostly up to 57.5 µM; activity change, negative = inhibition: at the top concentration
# In short: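 Biochemical qHTS of compounds, final roughly 60 µM downward over six points, against 10 nM purified firefly luciferase using Km concentrations of substrates (10 uM D-luciferin, 10 uM ATP) in Tris acetate pH 7.5 buffer; luminescence output.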
# Potency is the fitted concentration of half-maximal effect.
Structure (SMILES),"activity change, negative = inhibition [%]",Potency
CC(C)c1cc(C(=O)N/N=C/c2ccoc2)c(O)c(C(C)C)c1,5.96,–
CC(=O)Nc1ccc(OC(=O)COc2ccc(Br)cc2)cc1,-1.37,–
O=C1c2ccccc2C(=O)N1CCOc1ccc(F)cc1,–,13.5 µM (active)
CCc1cccc(NC(=O)CN(C)S(=O)(=O)c2ccc3[nH]c4c(c3c2)CCCC4)c1,-18.7,–
Cc1nc(SCC(=O)N2CC(=O)Nc3ccccc32)c2c(C)c(C)sc2n1,1.77,–
O=C(Nc1ccccc1C(=O)Nc1ccncc1)c1ccc([N+](=O)[O-])cc1,–,19 µM (active)
COc1ccc(NC(=S)N2N=CCC2c2ccccc2)cc1 (stereo unspecified),–,4.78 µM (active)
COc1ccc(S(=O)(=O)N2CCSCC2)cc1,2.73,–
Cc1cc(=O)c2cc(C(=O)Nc3cccc(C)c3C)ccc2[nH]1,-4.94,–
CC(=O)c1nn(-c2ccc(OC(F)(F)F)cc2)nc1Nc1ccccc1,–,0.379 µM (active)
CCOC(=O)c1c(C)[nH]c(C(=O)OCC(=O)c2ccc(OC)cc2OC)c1C,-8.12,–
O=C1/C(=C/c2cccs2)CCc2ccccc21,–,0.757 µM (active)
COc1cc(C(=O)NCC2(c3ccccc3)CCCC2)ccc1OC(C)C,0.624,–
COc1ccc(CCNC(=O)Cn2c(=O)n(-c3ccccc3)c(=O)c3c(C)c(C)sc32)cc1OC,-0.147,–
COc1ccc(S(=O)(=O)c2c(Nc3ccc(C)cc3)sc(C(=O)c3ccc(C)cc3)c2N)cc1,-0.422,–
O=C(NC1CCCCC1)c1ccc2c(c1)N(Cc1ccc(Cl)cc1)C(=O)c1ccccc1S2=O (stereo unspecified),3.17,–
CN(CC#CCC(c1ccccc1)c1ccccc1)C(C)(C)C,0.573,–
O=S(=O)(Nc1ccc(-c2ccc(N3CCOCC3)nn2)cc1)c1cc(Cl)ccc1Cl,–,23.9 µM (active)
CC(=O)c1ccc(N2CCN(C(=O)c3ccc(Cl)c(S(=O)(=O)NC4CC4)c3)CC2)c(F)c1,-5.23,–
NC(=O)N/N=C\c1cccs1,4.22,–
Cn1c(Nc2cccc(Cl)c2)nc2ccccc21,–,26.9 µM (active)
Cc1ccc(NC(=O)CSc2nc3c(c(=O)[nH]2)CN(Cc2ccc4c(c2)OCO4)CC3)cc1C,-1.68,–

Structure (SMILES),"activity change, negative = inhibition [%]",Potency
Cc1ccc(C)c(N2CCN(S(=O)(=O)c3ccc4c(c3)C(C(C)C)C(=O)N4)CC2)c1 (stereo unspecified),-12.1,–
COc1ccc(C2c3c(oc4ccccc4c3=O)C(=O)N2Cc2ccc3c(c2)OCO3)cc1 (stereo unspecified),-4.43,–
CCOc1ccccc1C(=O)NC1(C(F)(F)F)NC(=O)N(CCc2ccc(OC)c(OC)c2)C1=O (stereo unspecified),-17.7,–
O=C1CN(C(=O)Nc2ccccc2C(F)(F)F)C(c2ccccc2)c2c(sc3c2CCCC3)N1 (stereo unspecified),-7.07,–
O=C(NC(Cc1c[nH]c2ccccc12)C(=O)N/N=C/c1ccc(Br)cc1)c1cccs1 (stereo unspecified),3.94,–
FC(F)(F)C1CCCN(c2nsc3ccccc23)C1 (stereo unspecified),–,9.53 µM (active)
O=C(CCCn1c(=O)c2cccn2c2cccnc21)NCc1ccc(F)cc1,7.61,–
COc1cccc(NC(=O)c2nn(-c3ccc(OC)cc3OC)c(=O)c3ccccc23)c1,-0.385,–
Cc1ccc(C)c(Cn2c(C(=O)O)c(CNCc3cccs3)c3ccccc32)c1,-3,–
COc1ccccc1-c1nnc(NC(=O)c2cccc(N3C(=O)CCC3=O)c2)o1,–,19 µM (active)
COc1cc(C(=O)Nc2ccc(OCc3cc(=O)n4ccc(C)cc4n3)cc2)cc(OC)c1OC,-2.02,–
COc1cccc(N2CCN(S(=O)(=O)c3ccc4c(c3)CCCN4C(C)=O)CC2)c1,-5.49,–
Cc1cc(NC(=O)COc2ccc([N+](=O)[O-])cc2)no1,2.75,–
CN1CCc2ccccc2C1Cc1ccccc1NC(=O)c1sc2ccccc2c1Cl (stereo unspecified),-3.51,–
N#Cc1c(NC(=O)C2CCCO2)sc2c1CCCCC2 (stereo unspecified),–,13.5 µM (active)
O=C(Nc1nnc(S(=O)(=O)N2CCCc3ccccc32)s1)c1cccc(F)c1,-1.73,–
O=C(Nc1ccc(NC(=O)c2ccccc2F)cc1)c1ccccc1F,-2.26,–
Cc1ccc(Cc2nc3ccccc3nc2SCC(=O)Nc2cccc(C(F)(F)F)c2)cc1,1.52,–
Oc1ccc(Br)cc1/C=N/Nc1ccccn1,–,8.49 µM (active)
O=C(c1ccc(CSc2ccccc2)cc1)N1CCCCCC1,–,23.9 µM (active)
COc1ccccc1OCCNC(=O)CCNC(=O)c1ccccc1Cl,0.227,–
NS(=O)(=O)c1ccc(NC(=O)COC(=O)c2cc3ccccc3oc2=O)cc1,-6.92,–

Structure (SMILES),"activity change, negative = inhibition [%]",Potency
COc1ccccc1C(=O)OCC(=O)NCCNC(=O)COC(=O)c1ccccc1OC,-0.745,–
COc1ccc(N2C(=O)CCC(C(=O)Nc3ccccn3)C2c2ccc(OC)c(OC)c2)cc1 (stereo unspecified),1.04,–
CCN(c1cccc(C)c1)S(=O)(=O)c1ccc(-c2coc(C)n2)cc1,-0.211,–
O=C(Nc1ccc(F)cc1)c1cc2c(s1)CCCC2,–,1.9 µM (active)
COc1ccc(CCCc2nnc(SCc3nc4ccccc4c(=O)[nH]3)n2C)cc1,2.77,–
CCOc1ccc(N(CC)C(=O)c2cc3c(=O)oc4ccccc4c3s2)cc1,-1.93,–
O=C(Nc1cccc(Cl)c1)Nc1ccccc1NS(=O)(=O)c1cccs1,–,16.9 µM (active)
COc1cc(C(=O)N2CCN(c3ccc(Nc4ccc(C)cc4)nn3)CC2)cc(OC)c1OC,1.35,–
CCOC(=O)c1ccccc1NC(=O)c1nn(-c2ccc(OC)c(Cl)c2)c(=O)c2c1c1ccccc1n2C,-1.01,–
O=C(Nc1ccc(OC(F)(F)F)cc1)C1CCCN(S(=O)(=O)c2ccc(Br)s2)C1 (stereo unspecified),1.48,–
COc1ccccc1CNC(=O)CCCN1C(=O)NC2(CCCC2)C1=O,-1.94,–
O=C(NCCN1CCCC(O)C1)c1cc(COc2c(F)cccc2F)on1 (stereo unspecified),-0.38,–
Cc1ccc(C(=O)NCCNC(=O)c2cnccn2)cc1,-0.972,–
Cc1ccc(C)c(N2CCN(C(=O)Cn3ncc4c(=O)oc5ccc(C)cc5c43)CC2)c1,2.16,–
Nc1ccc(C(=O)NCc2ccccc2)cc1,-5.23,–
C(=N\n1cnnc1)/c1cccnc1,0.209,–
CC(C)Cn1c(N)c(C(=O)COC(=O)C2CCCN2C(=O)c2cccs2)c(=O)n(C)c1=O (stereo unspecified),2.54,–
COn1c(-c2ccc(Cl)cc2Cl)nc2ncccc21,-4.94,–
COc1ccc(C(=O)Nc2c(Cl)cc(Cl)cc2C(=O)N2CCC(C)CC2)cc1,1.11,–
CC(C)CC(=O)NCC(c1ccc2c(c1)OCO2)N1CCN(c2ccc(F)cc2)CC1 (stereo unspecified),-1.61,–
COc1ccc(Nc2ncnc3sc(-c4ccccc4)cc23)c(OC)c1,–,19 µM (active)
CCC(CC)c1nnc(NC(=O)/C=C/c2ccco2)s1,2.36,–
